# Source: the supplement of paper PMC3334620
# In all, about 33,000 sequences were measured (“E-score (-0.5 to 0.5)”: median about -0.054, highest 2% from about 0.39 on). The sample holds the highest values, similar sequences and a random draw of the others, so the mix is not that of the screen.
# Biological target: Ylr278c (UniProt Q05854)
# Assay: PBM E-score (8-mer binding enrichment) (E-score (-0.5 to 0.5)); higher = stronger / more preferred TF binding
# Details: protein concentration: 200 nM; construct: GST-DNA-binding domain
# Outline: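 Yeast transcription factors, full-length or as DNA-binding domains, were expressed with a GST tag using PURExpress in vitro transcription/translation. At about 100-200 nM they were applied to universal all-10-mer Agilent arrays, double-stranded by primer extension on fresh or once-stripped slides. Fluorescent anti-GST detected bound protein, and masliner normalised the scans. E-scores for ungapped eight-base words, pooled with reverse complements, came from the Universal PBM Analysis Suite.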
# Chain of UniProt Q05854 (Q05854 whole entry): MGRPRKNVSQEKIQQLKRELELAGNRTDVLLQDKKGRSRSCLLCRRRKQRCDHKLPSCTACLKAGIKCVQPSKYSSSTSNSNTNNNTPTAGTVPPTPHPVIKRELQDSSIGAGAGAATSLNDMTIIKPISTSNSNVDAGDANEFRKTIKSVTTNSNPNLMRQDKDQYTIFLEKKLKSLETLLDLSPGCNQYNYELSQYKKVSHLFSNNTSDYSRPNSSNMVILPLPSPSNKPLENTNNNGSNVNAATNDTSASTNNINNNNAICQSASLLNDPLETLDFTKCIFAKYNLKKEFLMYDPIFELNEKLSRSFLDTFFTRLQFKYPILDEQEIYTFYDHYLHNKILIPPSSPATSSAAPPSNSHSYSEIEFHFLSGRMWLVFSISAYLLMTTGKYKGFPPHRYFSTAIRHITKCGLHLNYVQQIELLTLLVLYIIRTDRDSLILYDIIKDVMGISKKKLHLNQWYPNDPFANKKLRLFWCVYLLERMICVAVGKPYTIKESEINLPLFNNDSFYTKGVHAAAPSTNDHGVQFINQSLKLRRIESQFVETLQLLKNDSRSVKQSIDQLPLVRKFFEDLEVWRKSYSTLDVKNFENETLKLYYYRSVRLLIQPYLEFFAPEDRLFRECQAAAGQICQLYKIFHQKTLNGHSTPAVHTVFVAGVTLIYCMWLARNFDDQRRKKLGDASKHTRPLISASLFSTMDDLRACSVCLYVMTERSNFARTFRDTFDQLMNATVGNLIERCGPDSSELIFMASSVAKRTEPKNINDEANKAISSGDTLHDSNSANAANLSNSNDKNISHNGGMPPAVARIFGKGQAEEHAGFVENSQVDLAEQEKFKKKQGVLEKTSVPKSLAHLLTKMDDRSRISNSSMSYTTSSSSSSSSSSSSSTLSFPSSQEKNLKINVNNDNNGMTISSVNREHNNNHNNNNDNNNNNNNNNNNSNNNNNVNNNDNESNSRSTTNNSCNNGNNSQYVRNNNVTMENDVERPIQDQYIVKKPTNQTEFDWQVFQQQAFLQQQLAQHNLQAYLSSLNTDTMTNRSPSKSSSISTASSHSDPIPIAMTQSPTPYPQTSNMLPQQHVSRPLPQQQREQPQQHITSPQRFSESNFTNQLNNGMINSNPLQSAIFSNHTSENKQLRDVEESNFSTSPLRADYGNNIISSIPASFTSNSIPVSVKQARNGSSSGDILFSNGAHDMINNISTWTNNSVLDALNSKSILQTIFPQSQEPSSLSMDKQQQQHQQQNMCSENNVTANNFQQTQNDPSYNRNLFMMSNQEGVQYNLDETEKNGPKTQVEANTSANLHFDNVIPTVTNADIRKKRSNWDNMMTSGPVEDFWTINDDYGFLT
row,Sequence,PBM E-score
1,ATTAGCTC,-0.0566
2,CAGGACTG,-0.287
3,AAATCAGT,0.0231
4,CACGGAGG,0.394
5,ATTGAACC,-0.0437
6,ATCTCAGG,-0.0988
7,CGAACTAA,-0.0681
8,CCGAGAAG,0.226
9,GGGGAGTA,0.0376
10,CGACCCCG,0.247
11,GACGGAAA,0.35
12,CATCGGTC,0.15
13,CGGAGGAC,0.423
14,TCCGAAGA,0.433
15,GCGGAGAA,0.436
16,CTCTGTTC,-0.0823
17,CCGGAGCA,0.473
18,AACCCCGT,0.381
19,ACACATCA,0.0404
20,GCTACAAA,-0.0551
21,CGGAAGTA,0.342
22,CGGAGCAC,0.391
23,TTAAAAAA,-0.12
24,GACGGATA,0.249
25,AAGGAGCA,-0.0618

row,Sequence,PBM E-score
1,ATCTCCAG,-0.0917
2,ACTCCAGG,0.00347
3,GATGACGC,-0.146
4,CTTCGGCA,0.274
5,CCCTCCAA,-0.119
6,CTTACAGA,-0.0798
7,TAATGGGA,-0.256
8,AATCCCCC,0.0792
9,GTGGCGGA,0.35
10,AAGCCGTG,0.00789
11,TCCGGGCA,0.406
12,CACCGATA,0.194
13,CATCGGAC,0.424
14,AAACCGGA,0.438
15,ATCATGAT,-0.14
16,CAAAAAGG,-0.203
17,ATCCGTGC,0.125
18,AAGTCGAG,-0.374
19,CATGTTGA,-0.0612
20,CGCCGCAG,0.264
21,GAAACCAA,0.0455
22,CATTGAGA,-0.119
23,CGTTCCGA,0.288
24,CGATTTTC,0.153
25,CCGATCGA,0.226

row,Sequence,PBM E-score
1,TAACTTGA,-0.237
2,AACAAGCA,0.0514
3,ATTGACCA,-0.196
4,GTGTACGA,-0.00044
5,CGGAGATA,0.483
6,AATACCGC,0.268
7,GTACTGCA,-0.0765
8,GAGTTCCC,0.0904
9,CCGGACCA,0.369
10,AGGACAAA,-0.0109
11,ATGCTCCC,-0.0848
12,GGGAGCTA,-0.0279
13,ATCCGAGC,0.266
14,GGGAGGTA,-0.0269
15,GAGTCGCC,0.0773
16,CCCCGGCG,0.348
17,ATCGGAGG,0.426
18,CTGAGTCC,0.00022
19,ATTCCCAA,-0.06
20,CAACCCGG,0.229
21,CCGGTTGA,0.303
22,CGCCGAAC,0.315
23,GCCTCCGA,0.398
24,CACGTCAC,-0.147
25,CATCCGGA,0.436

row,Sequence,PBM E-score
1,ATAGTCCC,-0.153
2,AGGAGACA,-0.0751
3,CCCCGGAC,0.388
4,AGGCCGTA,0.0868
5,CTCCGATA,0.462
6,GTCTGCGA,-0.207
7,CGGATCGA,0.19
8,GCGGAGGA,0.406
9,ATAGTGAT,-0.203
10,AGGAGCCG,-0.0181
11,ACCTCTGC,-0.209
12,AGAGTTAC,-0.362
13,TCCGGACA,0.456
14,AGTCGGGG,0.282
15,CTCGGATC,0.34
16,GCCGGCCC,0.248
17,CGGCGGCC,0.322
18,ACTGAGGC,0.105
19,GGGCCGAA,0.198
20,AACTCCGC,0.49
21,AACACCGG,0.411
22,ACGTCCGA,0.346
23,ACACCGCT,0.00228
24,ACCTCGCT,-0.0554
25,CAGGGGAC,-0.151

row,Sequence,PBM E-score
1,CAATCCCG,0.368
2,CCGCGGCG,0.364
3,CGGATCCA,0.221
4,TAGGAGCA,-0.184
5,ACAAAGCG,-0.0993
6,AACTGGGG,0.00524
7,ACCGGAGA,0.475
8,AGTCCGAA,0.425
9,GAACCGGC,0.283
10,GCGGAGTA,0.449
11,GTGCTCAA,-0.104
12,GGGAAATA,0.0851
13,CCTCCGTC,0.351
14,CGTCGTAG,0.00558
15,CAGGAACG,-0.153
16,GCCCGGAC,0.406
17,ATGTTCCA,-0.162
18,CAGGGCGC,0.0102
19,CCGGTCCA,0.21
20,AAACTCTG,-0.126
21,ATTATCCG,0.393
22,GCCTCCAA,-0.134
23,CTCGCGTC,0.0578
24,ACTCAATA,-0.101
25,ACCAGTAA,0.00819

row,Sequence,PBM E-score
1,GTAGCGAC,-0.186
2,CGTGCCAA,-0.0693
3,ACCTAGAG,-0.141
4,GACTCCAC,-0.0152
5,CGGACTCC,0.423
6,CCTCCCTC,0.0572
7,AACTGCGA,0.148
8,GCCGATAA,0.301
9,CAAGTATC,-0.152
10,ATCTAGTC,0.0095
11,ACTGTTTC,-0.0349
12,AAATCCCG,0.426
13,ACACCGGC,0.355
14,CTTCGGAC,0.399
15,AATCCGTC,0.297
16,ATGGATCG,0.166
17,TCTCCGCA,0.407
18,AGTCGGAG,0.41
19,TCGGGAAA,0.35
20,ACCAAGAG,-0.29
21,AAGTGGTA,-0.0771
22,ACTCCAAG,-0.198
23,AATTAGCT,0.0507
24,CAGCGGAG,0.408
25,ACCCCCGC,0.266

row,Sequence,PBM E-score
1,TCGCGGAA,0.342
2,ACTCCCCT,0.174
3,TGGAGACA,-0.227
4,CCGCCGCA,0.266
5,CCAGGCAC,-0.0214
6,CGACGCGC,0.21
7,AGCGGAAT,0.385
8,AACTCCCC,0.266
9,TCCGATAA,0.428
10,ATCAAGGG,-0.1
11,TCCGACAA,0.39
12,AGGGCCCA,0.00775
13,AAGCCCGG,0.416
14,CACTGTAC,-0.378
15,GAGCGGAC,0.321
16,CGGGGATA,0.349
17,AGCCGCCG,0.313
18,CACGGATC,0.242
19,CGCGGAGA,0.428
20,ATGTCCGG,0.468
21,ATCCGAAG,0.301
22,CCGTCGGC,0.366
23,AACCGCAC,-0.0338
